Our source for the outcome and AC50 values is PubChem BioAssay (EPA / NIEHS).

Assay [1] relates to SRY-box transcription factor 2 (SOX2) Protein Expression, Deisenroth Lab, SOX2 (gene 6657). The assay is described as follows: CCTE_Deisenroth_DEVTOX-GLR_Endo_SOX2: CCTE's DevTox GLR-Endo Assay Evaluation of SRY-box transcription factor 2 (SOX2) Protein Expression, Deisenroth Lab (AID 2284412; active = hit-call score of the fitted dose curve at least 0.9, where 1 is the maximum). The method, boiled down: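 RUES2-GLR human pluripotent cells were seeded 24 h, then differentiated 48 h with two chemical exposures 24 h apart. Cells were fixed, nuclei stained and imaged by high-content microscopy. Endpoint is %SOX2+ cells over cell count, minus 0.2% DMSO control; 10-point series 1 nM–200 uM.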

Assay [2] relates to SRY-box transcription factor 17 (SOX17) Protein Expression, Deisenroth Lab, SOX17 (gene 64321). The assay is described as follows: CCTE_Deisenroth_DEVTOX-GLR_Endo_SOX17: CCTE's DevTox GLR-Endo Assay Evaluation of SRY-box transcription factor 17 (SOX17) Protein Expression, Deisenroth Lab (AID 2284413). A digest of the protocol:
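Seed RUES2-GLR cells 24 h; start endoderm differentiation; dose at 0 and 24 h (1 nM - 200 uM, 10 points); fix at 48 h, stain nuclei, image 5 fields/well; compute SOX17+/total cells vs 0.2% DMSO.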

Assay [3] has as its system Brachyury (BRA) Protein Expression, TBXT (gene 6862). The assay is described as follows: CCTE_Deisenroth_DEVTOX-GLR_Endo_BRA: CCTE's DevTox GLR-Endo Assay Evaluation of Brachyury (BRA) Protein Expression, Deisenroth Lab (AID 2284417). The method, boiled down:
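RUES2-GLR pluripotent cells differentiated 48 h with two chemical exposures 24 h apart, 10-point range 1 nM - 200 uM. Percentage of BRA+ cells per total count by high-content imaging, minus 0.2% DMSO control.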

A short description of assay [4]: CCTE_Deisenroth_DEVTOX-GLR_Endo_CellCount: Viability Assessment in CCTE's DevTox GLR-Endo Assay, Deisenroth Lab (AID 2284420). A digest of the protocol:
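Nuclei counted by fluorescence microscopy as a surrogate for cell number, expressed as percent change relative to 0.2% DMSO control. Human RUES2-GLR cells, 48 h differentiation, dosed twice; 1 nM - 200 uM series.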

Assay [5] relates to SRY-box transcription factor 17 (SOX17) Protein Expression, Deisenroth Lab, SOX17 (gene 64321). The assay is described as follows: CCTE_Deisenroth_DEVTOX-GLR_Pluri_SOX17: CCTE's DevTox GLR-Pluri Assay Evaluation of SRY-box transcription factor 17 (SOX17) Protein Expression, Deisenroth Lab (AID 2284427; active = hit-call score of the fitted dose curve at least 0.9, where 1 is the maximum). The method, boiled down: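 Readout: percent SOX17+ cells (SOX17+ count/cell count) by high-content imaging of an inducible fluorescent reporter, corrected for 0.2% DMSO solvent control. RUES2-GLR cells, 48 h differentiation, dosed twice at 24 h intervals, 1 nM - 200 uM.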

Assay [6] is described as follows: Tanguay_ZF_120hpf_MORT: Oregon State University Tanguay Lab 120 Hour Post-fertilization zebrafish Assay for Mortality (AID 2284399). A digest of the protocol: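 Dechorionated wild-type Tropical 5D zebrafish embryos, one per well from 6 hpf, static exposure to 120 hpf at 28C in sealed dark plates, 0.64% DMSO final. Mortality scored as binary by brightfield at 24 and 120 hpf.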

Assay [7] is described as follows: Tanguay_ZF_120hpf_EDEM: Oregon State University Tanguay Lab 120 Hour Post-fertilization zebrafish Assay for Edema Malformation (AID 2284400). A digest of the protocol: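 Dechorionated Tropical 5D wild-type embryos, one per well, statically exposed from 6 to 120 hpf at 28C in 0.64% DMSO. Edema scored present/absent by brightfield microscopy at 120 hpf; dead embryos not scored; fit versus DMSO.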

Assay [8] can be described thus: Tanguay_ZF_120hpf_BRN: Oregon State University Tanguay Lab 120 Hour Post-fertilization zebrafish Assay for Brain Region Malformation (AID 2284402). The method, boiled down:
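Dechorionated wild-type Tropical 5D zebrafish embryos exposed statically from 6 to 120 hpf at 28C, one per well, 0.64% DMSO final. Brain malformation scored at 120 hpf by brightfield as present/absent; dead embryos not scored.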

Assay [9] in a line: Tanguay_ZF_120hpf_TCHR: Oregon State University Tanguay Lab 120 Hour Post-fertilization zebrafish Assay for Touch Responsive (AID 2284403). A digest of the protocol:
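Dechorionated Tropical 5D wild-type zebrafish embryos, one per well from 6 hpf, were statically exposed to 120 hpf at 28 °C (0.64% DMSO). Touch response was scored present/absent at 120 hpf and not scored in dead larvae.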

A short description of assay [10]: Tanguay_ZF_120hpf_ANY: Oregon State University Tanguay Lab 120 Hour Post-fertilization zebrafish Assay for Any Mortality and Malformation (AID 2284404). The method, boiled down:
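Dechorionated Tropical 5D wild-type embryos, one per well from 6 hpf, static exposure in sealed, dark plates at 28C until 120 hpf, 0.64% DMSO final. Brightfield scoring of mortality and malformations as binary presence/absence, pooling 13 morphology endpoints.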

The nature of assay [11]: CCTE_Padilla_ZF_Score.Craniofacial: CCTE's 144 Hour Post-fertilization zebrafish Assay Score for Craniofacial Malformation, Padilla Lab (AID 2284405). A digest of the protocol:
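Wild-type zebrafish embryos (with chorions), one per well in 10% Hanks', were dosed at 6–8 hpf in sealed plates and kept at 26C. They were rinsed at 5 dpf. At 6 dpf two blinded assessors scored craniofacial malformations by brightfield stereomicroscopy.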

Assay [12] in a line: CCTE_Padilla_ZF_Score.Edema: CCTE's 144 Hour Post-fertilization zebrafish Assay Score for Edema Malformation, Padilla Lab (AID 2284406). A digest of the protocol: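 Wild-type zebrafish embryos, one per well in Hanks' solution, dosed at 6-8 hpf, sealed and reared at 26C on a 14:10 h cycle; rinsed on 5 dpf. At 6 dpf, blinded assessors scored edema by stereomicroscopy.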
A short description of assay [13]: CCTE_Padilla_ZF_Score.Spine: CCTE's 144 Hour Post-fertilization zebrafish Assay Score for Spine Malformation, Padilla Lab (AID 2284407). The method, boiled down:
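Wild-type zebrafish embryos, one per well in Hanks' solution, dosed at 6–8 hpf in sealed plates at 26C, 14:10 h light:dark; rinsed at 5 dpf. Two blinded assessors scored spinal defects by stereomicroscopy at 6 dpf; fitted versus DMSO.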

Assay [14] is described as follows: CCTE_Padilla_ZF_Score.Swim_bladder: CCTE's 144 Hour Post-fertilization zebrafish Assay Score for Swim Bladder Malformation, Padilla Lab (AID 2284408). The method, boiled down: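 Wild-type zebrafish embryos, one per well in 10% Hanks', dosed at 6–8 hpf, sealed, reared at 26C and rinsed at 5 dpf. Blinded assessors scored uninflated swim bladder by stereomicroscopy at 6 dpf, relative to DMSO.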

Assay [15] is described as follows: CCTE_Padilla_ZF_Score.Position: CCTE's 144 Hour Post-fertilization zebrafish Assay Score for Position, Padilla Lab (AID 2284409). A digest of the protocol: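 Wild-type zebrafish embryos (with chorions) exposed singly from 6–8 hpf in sealed wells of Hanks' solution at 26C, rinsed at 5 dpf. At 6 dpf, blinded assessors scored abnormal water-column position by brightfield stereomicroscopy, relative to DMSO.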

Assay [16] is described as follows: CCTE_Padilla_ZF_Score.Living: CCTE's 144 Hour Post-fertilization zebrafish Assay Score for Viability, Padilla Lab (AID 2284410).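 Also: larval death at 6 dpf judged by absent heartbeat or coagulation.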 The method, boiled down: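 Wild-type zebrafish embryos were exposed singly from 6–8 hpf in sealed wells of Hanks' solution at 26C, then rinsed at 5 dpf. At 6 dpf, blinded assessors scored mortality (no heartbeat or coagulation) by stereomicroscopy, fitted against DMSO.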

Assay [17] in a line: CCTE_Padilla_ZF_Score.General: CCTE's 144 Hour Post-fertilization zebrafish Assay Score for General Malformation, Padilla Lab (AID 2284411). The method, boiled down: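 Wild-type zebrafish embryos were plated singly at 6-8 hpf in 10% Hanks' and exposed in sealed wells at 26C until rinsed on 5 dpf. At 6 dpf two blinded assessors scored mortality, hatching and malformations by stereomicroscopy; gain-of-signal versus DMSO.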

A short description of assay [18]: CCTE_Padilla_ZF_Score.Tail: CCTE's 144 Hour Post-fertilization zebrafish Assay Score for Tail Malformation, Padilla Lab (AID 2284414). The method, boiled down: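 Wild-type zebrafish embryos, one per well in 200 uL 10% Hanks', dosed at 6-8 hpf, sealed, and kept at 26 C on a 14:10 h light cycle. Chemical was rinsed out at 5 dpf. Blinded brightfield scoring of tail defects followed at 6 dpf.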

Assay [19] is described as follows: CCTE_Padilla_ZF_Score.Blood_pooling: CCTE's 144 Hour Post-fertilization zebrafish Assay Score for Blood Pooling, Padilla Lab (AID 2284415). A digest of the protocol: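 Wild-type outbred zebrafish embryos, one per well in 10% Hanks', exposed from 6–8 hpf in sealed plates at 26C on 14:10 h light:dark, rinsed at 5 dpf. Blinded stereomicroscope scoring of blood pooling at 6 dpf; gain-of-signal versus DMSO.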

The nature of assay [20]: CCTE_Padilla_ZF_Score.Any: CCTE's 144 Hour Post-fertilization zebrafish Assay Score for Any Mortality or Malformation, Padilla Lab (AID 2284416). A digest of the protocol: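 Wild-type zebrafish embryos with chorions, one per well in 10% Hanks' from 6–8 hpf, dosed in sealed plates at 26 C, 14:10 h light:dark; rinsed at 5 dpf; blinded scoring at 6 dpf for death or malformation, versus DMSO.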

Several values for one entry are separate records, joined by “and”; a condition that tells them apart may be missing. Equal values may be shown once. Inconclusive results are not listed. Some compounds were tested as several samples or in several runs, with calls that do not always agree. Activity calls are given as the source filed them. The calls were made as follows, unless noted: active = hit-call score of the fitted dose curve at least 0.9, where 1 is the maximum; inactive = score below 0.9.

On to `C[C@@H]1C[C@H]2[C@@H]3CCC4=CC(=O)C=C[C@]4(C)[C@@]3(F)[C@@H](O)C[C@]2(C)[C@@]1(O)C(=O)COP(=O)(O)O`, for which the result in assay [1], in [2], in assay [3], in [4] and in assay [5] was inactive.

As usually defined, the AC50 is the concentration giving half of the maximal activity seen. Turning to `OCCC(F)(F)C(F)(F)C(F)(F)C(F)(F)C(F)(F)C(F)(F)F`, the compound was classed as inactive in [6], in assay [7], in assay [8], in assay [9], in assay [10] and in assay [13]. The compound was called inactive in assay [15], in assay [16], in assay [18] and in [19]. In addition, the half-maximal activity concentration (AC50) in [11] was 30.1 µM (active); in assay [12] it was 16.5 µM (active); in assay [14], 52.7 µM (active); in [17], 2.19 µM (active); in assay [20], 28.6 µM (active).

`CCCCCCCCCCCCCC[N+](C)(C)C`: the compound was called inactive in [17].

Consider `CC(O)CO` (configuration not stated), for which the outcome in [2], in [3], in assay [4] and in assay [5] was inactive.

In the case of `NCC(F)(F)C(F)(F)C(F)(F)C(F)(F)C(F)(F)C(F)(F)C(F)(F)F`, the outcome in [11], in assay [12], in [13], in [14], in assay [15] and in [16] was inactive. The compound was called inactive in [17], in [18], in [19] and in assay [20].

`C=C(C)C(=O)OCCC(F)(F)C(F)(F)C(F)(F)C(F)(F)C(F)(F)C(F)(F)F`: the compound was called inactive in assay [6], in [7], in [8], in assay [9], in assay [10] and in assay [11]. Besides, the compound was classed as inactive in assay [12], in [13], in [14], in assay [15], in assay [16] and in assay [17]. Besides, the outcome in assay [18], in [19] and in [20] was inactive.

`OCCC(F)(F)C(F)(F)C(F)(F)C(F)(F)C(F)(F)C(F)(F)C(F)(F)C(F)(F)F`: the compound was classed as inactive in assay [6], in assay [7], in assay [8], in assay [9], in assay [10] and in assay [11]. For the same compound, the result in assay [12], in assay [13], in [14], in assay [15], in [18] and in assay [19] was inactive. For the same compound, the compound was called inactive in assay [20]. Besides, the figures for the AC50 in [16] and in [17] were 78.3 µM (active) and 88.8 µM (active), respectively.

Consider `CC1=C(/C=C/C(C)=C/C=C/C(C)=C/C(=O)O)C(C)(C)CCC1`, for which the AC50 is 16 µM (active) in assay [1]; 0.102 µM (active) in assay [2]; 8.08 µM (active) in assay [3]; 4.43 µM (active) in [4]; 14.1 µM (active) in assay [5].

On to `FC(F)(I)C(F)(F)C(F)(F)C(F)(F)C(F)(F)C(F)(F)I`, for which the AC50 in assay [11] was 34.5 µM (active) and 26.6 µM (active); in assay [12], 19.1 µM (active) and 5.34 µM (active); in assay [13], 6.93 µM (active); in assay [14] it was 10.9 µM (active) and 8.3 µM (active); in assay [15], 28 µM (active) and 4 µM (active); in assay [16] it was 88.8 µM (active). The AC50 in assay [17] is 15.6 µM (active) and 5.69 µM (active); in assay [19] it was 28.6 µM (active) and 3 µM (active); in assay [20], 10 µM (active) and 3.34 µM (active). The outcome in [13], in assay [16] and in [18] was inactive.
